Data: the supplement of paper PMC10849652
Of roughly 7,900 targets only a part is listed; those with a hit were picked by preference. About 0.6% of all pairs of compound and target were hits. Unmarked numbers belong to inactive results.

How the values were obtained:
Assay in all cases: log2 fold change, soluble protein after heating vs DMSO (PISA); higher = thermal stabilisation; K562 cells, 10 uM, 30 min; active = over 0.2 and 3.5 SD of the protein, either way, in both replicates (recomputed)
[1] = compound: C#Cc1cccc(Nc2ncnc3cc(OCCOC)c(OCCOC)cc23)c1 [erlotinib]
Procedure, shortened: (§1)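 Soluble protein was quantified by TMTpro 16plex LC-MS/MS after channel sums were equalised. It was obtained as the supernatant after 21,000xg for 90 min from pooled aliquots of K562 cells (2×10^6 cells/mL, 10 μM compound, 30 min) heated for 3 min across 48°C-58°C and extracted in PBS with 0.5% NP-40 at 4°C. Thermal stability values are relative to control samples and come from duplicates. They are given as log2 fold changes.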

[2] = compound: C/C(=N\NC(=O)C1=CC(=CC=C1)S(=O)(=O)N2CCOCC2)/C3=C(C=CC(=C3)Cl)O
Procedure, shortened: as §1

[3] = compound: C1=CC(=C(C=C1Cl)C2=NC3=NC=CN=C3C(=N2)NC4=CC=NC=C4)F
Procedure, shortened: as §1

[4] = compound: C1=CC(=CC=C1C2=NC3=C(N2)C=C(C=C3)C(=O)N)OC4=CC=C(C=C4)Cl
Procedure, shortened: as §1

[5] = compound: C1=CC2=C(C=CC(=C2)/C=C\3/C(=O)NC(=NCC4=CC=CS4)S3)N=C1
Procedure, shortened: as §1

[6] = compound: C1=CC=C2C(=C1)C3=NNC4=CC=CC(=C43)C2=O
Procedure, shortened: as §1

[7] = compound: C1COCCN1CCN2C3=CC=CC=C3N=C2NC(=O)C4=CC(=CC=C4)[N+](=O)[O-] [IRAK-1-4 Inhibitor I]
Procedure, shortened: as §1

[8] = compound: CC(=O)c1cnc2ccc(-c3cc(Cl)c(O)c(Cl)c3)nc2c1N[C@H]1CC[C@H](CN(C)C)CC1
Procedure, shortened: as §1

[9] = compound: CC(C)(O)CC(=O)NCCn1ccc2ncnc(Nc3ccc(Oc4cccc(C(F)(F)F)c4)c(Cl)c3)c21
Procedure, shortened: as §1

[10] = compound: CC(C)C1=C2N=C(C=C(N2N=C1)NCC3=CC=CC=C3)NCCCCCCN
Procedure, shortened: as §1

[11] = compound: CC(C)N(C[C@H]1O[C@@H](n2cnc3c(N)ncnc32)[C@H](O)[C@@H]1O)[C@H]1C[C@@H](CCc2nc3cc(C(C)(C)C)ccc3[nH]2)C1 [pinometostat]
Procedure, shortened: as §1

[12] = compound: CC1=C(C(CC(=O)N1)C2=CC=C(C=C2)C(F)(F)F)C(=O)NC3=C(C=C4C(=C3)C=NN4)F
Procedure, shortened: as §1

[13] = compound: C1=CC2=NC=CN=C2C=C1/C=C/3\C(=O)NC(=O)S3
Procedure, shortened: as §1

[14] = compound: C1=CC=C(C=C1)C2=NC(=C(N2)C3=CC=NC=C3)C4=CC(=C(C=C4)Cl)O
Procedure, shortened: as §1

[15] = compound: C1CCN(C1)C(=O)NC2=CC=CC(=C2)NC3=NC=C(C(=N3)NCCC4=CN=CN4)Br
Procedure, shortened: as §1

[16] = compound: C1CN(CCC1(CC2=CC=C(C=C2)Cl)N)C3=NC=NC4=C3C=CN4
Procedure, shortened: as §1

[17] = compound: C=CC(=O)N1CCC[C@@H](n2nc(-c3ccc(Oc4ccccc4)cc3)c3c(N)ncnc32)C1 [ibrutinib]
Procedure, shortened: as §1

[18] = compound: CC(C)(C)Cn1c(N)nc2ccc(-c3[nH]c(C(C)(C)C)nc3-c3ccc(F)cc3)nc21 [ralimetinib]
Procedure, shortened: as §1

[19] = compound: CC(C)C[C@@H](C=O)NC(=O)[C@H](CC(C)C)NC(=O)[C@H](CC(C)C)NC(=O)OCc1ccccc1
Procedure, shortened: as §1

[20] = compound: CC1=C(C2=C(C=C1)C(=O)C3=CC=CC=C3N2CCCN)C
Procedure, shortened: as §1

UniProt O95857, sequence (O95857 whole entry, looked up): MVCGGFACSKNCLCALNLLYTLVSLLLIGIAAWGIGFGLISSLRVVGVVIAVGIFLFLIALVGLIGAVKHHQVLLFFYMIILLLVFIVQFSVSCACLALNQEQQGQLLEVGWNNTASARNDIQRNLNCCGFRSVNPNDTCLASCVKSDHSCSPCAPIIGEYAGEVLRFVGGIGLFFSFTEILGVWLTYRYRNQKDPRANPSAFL
UniProt Q6ZVM7, sequence (Q6ZVM7 whole entry, looked up): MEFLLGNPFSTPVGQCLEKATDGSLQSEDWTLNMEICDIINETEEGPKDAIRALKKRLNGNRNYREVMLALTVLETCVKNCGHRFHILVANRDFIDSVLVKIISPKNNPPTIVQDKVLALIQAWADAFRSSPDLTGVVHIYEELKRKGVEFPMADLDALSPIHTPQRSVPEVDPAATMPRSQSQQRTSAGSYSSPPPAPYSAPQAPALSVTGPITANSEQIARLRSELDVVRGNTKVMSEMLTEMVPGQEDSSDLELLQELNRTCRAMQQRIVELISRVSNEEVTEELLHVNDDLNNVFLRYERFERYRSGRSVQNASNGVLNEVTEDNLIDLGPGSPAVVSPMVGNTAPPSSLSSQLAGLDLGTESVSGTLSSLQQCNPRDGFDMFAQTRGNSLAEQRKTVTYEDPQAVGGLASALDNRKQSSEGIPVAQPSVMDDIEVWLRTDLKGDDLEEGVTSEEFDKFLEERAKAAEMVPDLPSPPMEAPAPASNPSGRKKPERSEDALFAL
UniProt O75691, sequence (O75691 whole entry, looked up): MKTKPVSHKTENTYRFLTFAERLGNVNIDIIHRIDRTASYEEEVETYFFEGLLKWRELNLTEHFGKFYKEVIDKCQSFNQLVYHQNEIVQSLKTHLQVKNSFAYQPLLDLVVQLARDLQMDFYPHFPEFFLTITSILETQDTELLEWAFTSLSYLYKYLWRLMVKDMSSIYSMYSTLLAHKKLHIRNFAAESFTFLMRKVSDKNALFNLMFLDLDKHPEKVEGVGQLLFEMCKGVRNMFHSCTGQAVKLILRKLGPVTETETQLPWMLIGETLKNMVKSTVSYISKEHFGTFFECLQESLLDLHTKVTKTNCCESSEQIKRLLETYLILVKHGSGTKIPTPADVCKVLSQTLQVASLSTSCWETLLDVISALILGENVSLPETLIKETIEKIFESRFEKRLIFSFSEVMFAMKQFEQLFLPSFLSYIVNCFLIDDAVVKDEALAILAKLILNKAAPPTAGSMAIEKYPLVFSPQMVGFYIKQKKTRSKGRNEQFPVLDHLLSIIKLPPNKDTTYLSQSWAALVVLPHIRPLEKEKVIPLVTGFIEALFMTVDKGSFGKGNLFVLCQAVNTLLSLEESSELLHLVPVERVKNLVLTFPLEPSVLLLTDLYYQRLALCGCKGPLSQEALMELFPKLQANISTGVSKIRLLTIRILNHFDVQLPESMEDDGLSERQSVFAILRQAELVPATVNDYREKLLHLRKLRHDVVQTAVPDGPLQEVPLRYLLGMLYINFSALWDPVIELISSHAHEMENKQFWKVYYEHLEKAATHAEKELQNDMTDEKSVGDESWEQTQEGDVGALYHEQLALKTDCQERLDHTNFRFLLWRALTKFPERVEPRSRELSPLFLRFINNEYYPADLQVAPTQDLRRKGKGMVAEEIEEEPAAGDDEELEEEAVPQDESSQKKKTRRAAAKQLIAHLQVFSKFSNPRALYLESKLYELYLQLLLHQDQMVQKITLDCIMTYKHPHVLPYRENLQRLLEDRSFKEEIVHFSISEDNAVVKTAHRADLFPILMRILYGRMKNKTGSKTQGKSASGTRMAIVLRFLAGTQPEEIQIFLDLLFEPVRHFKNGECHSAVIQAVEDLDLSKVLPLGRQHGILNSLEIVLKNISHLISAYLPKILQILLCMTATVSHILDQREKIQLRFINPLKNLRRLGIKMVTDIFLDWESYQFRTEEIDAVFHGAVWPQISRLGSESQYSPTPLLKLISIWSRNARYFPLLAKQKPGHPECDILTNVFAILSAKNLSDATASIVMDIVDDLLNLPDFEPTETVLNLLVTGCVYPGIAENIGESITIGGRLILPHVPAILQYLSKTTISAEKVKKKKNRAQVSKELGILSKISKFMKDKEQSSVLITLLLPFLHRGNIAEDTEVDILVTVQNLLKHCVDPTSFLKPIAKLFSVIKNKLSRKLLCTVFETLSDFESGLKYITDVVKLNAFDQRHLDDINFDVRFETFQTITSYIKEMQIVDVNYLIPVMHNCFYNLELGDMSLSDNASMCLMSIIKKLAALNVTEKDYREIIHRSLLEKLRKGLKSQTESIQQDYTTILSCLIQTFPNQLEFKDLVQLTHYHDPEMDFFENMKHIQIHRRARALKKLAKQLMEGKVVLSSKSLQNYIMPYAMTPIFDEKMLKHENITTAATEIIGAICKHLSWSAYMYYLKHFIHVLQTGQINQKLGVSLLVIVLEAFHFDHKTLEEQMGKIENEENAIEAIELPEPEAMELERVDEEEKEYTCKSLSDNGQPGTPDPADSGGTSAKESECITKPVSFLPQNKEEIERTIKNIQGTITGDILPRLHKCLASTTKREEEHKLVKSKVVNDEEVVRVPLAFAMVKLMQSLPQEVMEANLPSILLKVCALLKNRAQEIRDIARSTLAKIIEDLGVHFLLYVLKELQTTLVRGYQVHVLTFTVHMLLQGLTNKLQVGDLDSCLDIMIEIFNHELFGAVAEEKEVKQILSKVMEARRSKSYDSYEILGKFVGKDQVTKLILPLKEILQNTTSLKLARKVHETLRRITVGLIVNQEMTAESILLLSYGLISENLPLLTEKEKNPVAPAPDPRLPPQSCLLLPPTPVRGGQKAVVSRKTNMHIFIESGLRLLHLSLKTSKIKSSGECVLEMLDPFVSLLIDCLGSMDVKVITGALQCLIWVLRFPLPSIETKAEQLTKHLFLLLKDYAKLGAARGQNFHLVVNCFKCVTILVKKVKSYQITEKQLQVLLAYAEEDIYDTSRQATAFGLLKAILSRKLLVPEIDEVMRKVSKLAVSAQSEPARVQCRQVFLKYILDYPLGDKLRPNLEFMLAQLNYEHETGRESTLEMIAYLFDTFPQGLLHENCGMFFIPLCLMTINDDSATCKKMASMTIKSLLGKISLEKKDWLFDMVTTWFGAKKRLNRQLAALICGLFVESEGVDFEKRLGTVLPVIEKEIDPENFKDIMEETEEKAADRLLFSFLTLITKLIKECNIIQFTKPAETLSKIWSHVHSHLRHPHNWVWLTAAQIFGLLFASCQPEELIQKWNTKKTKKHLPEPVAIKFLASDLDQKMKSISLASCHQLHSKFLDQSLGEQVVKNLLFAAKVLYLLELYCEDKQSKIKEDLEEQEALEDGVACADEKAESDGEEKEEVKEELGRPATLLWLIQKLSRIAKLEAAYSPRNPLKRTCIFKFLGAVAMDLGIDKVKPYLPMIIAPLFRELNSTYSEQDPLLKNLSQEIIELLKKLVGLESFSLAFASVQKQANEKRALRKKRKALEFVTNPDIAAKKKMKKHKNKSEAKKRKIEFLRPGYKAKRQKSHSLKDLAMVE
UniProt Q629K1, sequence (Q629K1 whole entry, looked up): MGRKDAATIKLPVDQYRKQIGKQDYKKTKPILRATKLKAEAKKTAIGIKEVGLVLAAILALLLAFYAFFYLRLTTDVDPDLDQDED
UniProt Q9BZM6, sequence (Q9BZM6 whole entry, looked up): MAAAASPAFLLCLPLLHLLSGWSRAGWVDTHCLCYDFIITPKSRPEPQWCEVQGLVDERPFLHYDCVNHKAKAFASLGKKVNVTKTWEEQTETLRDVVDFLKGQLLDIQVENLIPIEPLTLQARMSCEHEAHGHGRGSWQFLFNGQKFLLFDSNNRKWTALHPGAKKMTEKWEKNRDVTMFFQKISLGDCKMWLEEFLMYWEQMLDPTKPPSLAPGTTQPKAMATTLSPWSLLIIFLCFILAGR
UniProt O00124, sequence (O00124 whole entry, looked up): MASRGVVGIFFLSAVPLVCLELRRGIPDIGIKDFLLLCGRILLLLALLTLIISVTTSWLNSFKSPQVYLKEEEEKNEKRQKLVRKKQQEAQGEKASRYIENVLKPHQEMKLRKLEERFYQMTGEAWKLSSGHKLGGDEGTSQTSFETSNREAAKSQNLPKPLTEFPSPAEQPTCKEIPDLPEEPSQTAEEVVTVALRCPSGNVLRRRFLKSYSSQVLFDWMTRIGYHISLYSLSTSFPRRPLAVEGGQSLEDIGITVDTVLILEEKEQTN
UniProt Q9Y5Z9, sequence (Q9Y5Z9 whole entry, looked up): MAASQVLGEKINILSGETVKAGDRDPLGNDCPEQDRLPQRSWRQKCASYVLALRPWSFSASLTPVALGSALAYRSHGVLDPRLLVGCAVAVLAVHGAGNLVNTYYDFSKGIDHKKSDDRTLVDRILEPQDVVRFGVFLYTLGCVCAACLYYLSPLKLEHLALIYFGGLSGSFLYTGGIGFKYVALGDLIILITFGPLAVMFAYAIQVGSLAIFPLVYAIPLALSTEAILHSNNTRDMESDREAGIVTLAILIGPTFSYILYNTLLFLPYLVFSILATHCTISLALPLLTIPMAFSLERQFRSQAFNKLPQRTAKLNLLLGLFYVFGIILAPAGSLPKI
UniProt P36406, sequence (P36406 whole entry, looked up): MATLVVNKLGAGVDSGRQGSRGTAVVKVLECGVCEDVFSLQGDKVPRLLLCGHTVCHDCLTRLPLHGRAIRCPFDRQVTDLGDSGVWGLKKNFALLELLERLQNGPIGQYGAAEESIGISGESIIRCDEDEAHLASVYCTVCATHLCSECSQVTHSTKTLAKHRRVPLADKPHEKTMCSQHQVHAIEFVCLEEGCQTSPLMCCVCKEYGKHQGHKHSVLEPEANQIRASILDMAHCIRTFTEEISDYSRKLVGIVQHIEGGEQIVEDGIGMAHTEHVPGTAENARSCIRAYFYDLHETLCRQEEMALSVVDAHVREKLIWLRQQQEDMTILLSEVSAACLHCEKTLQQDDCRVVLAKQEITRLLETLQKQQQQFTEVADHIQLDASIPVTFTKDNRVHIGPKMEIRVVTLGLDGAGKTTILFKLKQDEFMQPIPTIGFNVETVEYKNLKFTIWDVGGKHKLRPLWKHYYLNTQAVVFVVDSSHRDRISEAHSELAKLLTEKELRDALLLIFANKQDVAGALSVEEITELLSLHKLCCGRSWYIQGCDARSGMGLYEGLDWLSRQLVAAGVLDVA

Row | Target | log2 fold change [1] | log2 fold change [2] | log2 fold change [3] | log2 fold change [4] | log2 fold change [5] | log2 fold change [6] | log2 fold change [7] | log2 fold change [8] | log2 fold change [9] | log2 fold change [10] | log2 fold change [11] | log2 fold change [12] | log2 fold change [13] | log2 fold change [14] | log2 fold change [15] | log2 fold change [16] | log2 fold change [17] | log2 fold change [18] | log2 fold change [19] | log2 fold change [20]
1 | TOM1L2 (UniProt Q6ZVM7) | -0.048 | 0.06 | 0.043 | 0.013 | 0.025 | -0.026 | -0.049 | -0.031 | -0.089 | 0.049 | 0.036 | -0.012 |  |  |  |  |  |  |  | 
2 | WARS1 (UniProt G3V339) |  |  | -0.023 |  |  |  |  |  | 0.044 |  |  |  |  |  |  |  |  |  |  | 
3 | UNC119B (UniProt A6NIH7) | 0 | 0.124 |  | 0.316 | 0.031 | 0.005 | 0.113 | 0.028 |  | 0.272 | 0.126 | -0.048 | 0.001 | 0.472 (active) | -0.012 | 0.454 (active) | 0.08 | 0.014 | 0.088 | -0.047
4 | WDR46, A0A0G2JJL1 | -0.273 |  | -0.741 | -0.011 |  |  | -0.153 |  | 0.269 | 0.003 | 0.325 | 0.005 | 0.027 |  | 0.279 | 0.114 | 0.054 |  |  | -0.353
5 | TRIM44 (UniProt Q96DX7) | 0.022 | 0.1 |  | 0.025 | 0.028 | -0.037 | 0.031 | 0.067 |  | -0.06 | -0.01 | -0.007 | 0.087 | -0.061 | -0.023 | -0.014 | 0.018 | -0.094 | 0.061 | -0.327 (active)
6 | TRIM23 (UniProt P36406) | 0.006 |  |  | 0.075 |  |  | 0.064 |  |  | 0.146 | -0.024 | -0.044 | -0.096 | 0.061 | -0.202 | 0.161 | 0.072 | -0.034 | -0.019 | 0.242
7 | TVP23C (UniProt Q96ET8) | -0.025 | 0.053 |  | -0.021 | 0.062 | -0.098 |  | 0.021 |  | 0.011 |  |  |  |  | 0.066 | -0.031 |  |  |  | 0.037
8 | TXNL4B (UniProt Q9NX01) | 0.018 | 0.007 |  | -0.001 | 0.088 | 0.041 | 0.132 | -0.071 |  | -0.02 | -0.053 | 0.026 | 0.221 | 0.008 | -0.005 | -0.016 | -0.065 | -0.057 | 0.074 | 0.067
9 | UBIAD1 (UniProt Q9Y5Z9) | 0.101 | -0.052 |  | 0.04 | 0.194 | 0.297 (active) | 0.012 | -0.055 |  | -0.069 | -0.104 | -0.04 | -0.036 | 0.259 | 0 | 0.094 | -0.009 | -0.032 | 0.029 | 0.047
10 | XAB2 (UniProt Q9HCS7) |  |  | -0.223 |  |  |  | -0.036 |  | -0.138 |  | 0.181 |  |  | 0.075 |  |  |  | 0.14 | -0.041 | 
11 | UBXN8 (UniProt O00124) |  | 0.056 | 0.147 |  | 0.141 | -0.036 |  | 0.039 | 0.138 |  |  |  | -0.41 | -0.149 | 0.167 | -0.019 | 0.077 | 0.211 | -0.227 | 0.259
12 | TOM1 (UniProt O60784) | 0.082 |  | 0.193 | -0.037 |  |  | 0.058 |  | -0.087 | -0.22 | -0.032 |  | 0.186 |  | 0.022 | -0.097 | 0.093 |  |  | -0.236
13 | WARS1 (UniProt G3V3P2) |  |  |  |  |  |  |  |  |  |  |  |  | 0.155 |  |  |  | -0.036 |  |  | 
14 | USP48 (UniProt Q86UV5) | 0.228 |  |  | -0.112 |  |  |  |  |  | -0.246 |  | 0.05 | 0.007 |  |  |  | -0.07 |  |  | 
15 | TMEM104 (UniProt Q8NE00) | 0.08 | -0.026 | 0.037 | 0.026 | 0.039 | -0.015 | -0.039 | 0.038 | 0.009 | -0.473 (active) | -0.106 | 0.126 |  | 0.013 |  |  |  | -0.09 | 0.082 | 
16 | UBE3B (UniProt Q7Z3V4) |  | 0.018 | 0.08 |  | 0.121 | -0.043 | -0.182 | -0.068 | -0.154 |  | 0.239 | -0.102 | 0.135 | 0.064 | 0.395 | 0.16 | -0.019 | -0.296 | 0.001 | -0.188
17 | WARS1 (UniProt G3V227) |  | -0.08 | 0.018 |  | -0.159 | -0.178 |  | -0.022 | 0.259 |  |  |  | 0.093 |  | 0.098 | -0.089 | 0.03 |  |  | -0.048
18 | UBXN10 (UniProt Q96LJ8) | -0.036 |  | 0.004 | 0.048 |  |  | 0.027 |  | -0.145 | -0.017 | 0.058 | 0.026 | -0.068 | -0.077 | -0.101 | 0.128 | 0.054 | -0.045 | 0.038 | 0.085
19 | TSPAN13 (UniProt O95857) | 0.017 |  | -0.058 | 0.061 |  |  |  |  | 0.151 | -0.198 |  | 0.113 | 0.075 | -0.02 | 0.065 | 0.143 | 0.175 | -0.149 | 0.018 | 0.065
20 | TMEM184C (UniProt Q9NVA4) |  | 0.04 | -0.055 |  | -0.05 | -0.009 | 0.105 | 0.042 | 0.088 |  | -0.021 | 0.081 | -0.027 | -0.047 | -0.092 | -0.059 | -0.037 | -0.033 | 0.042 | -0.005
21 | UBAP2L (UniProt F8W726) | 0.019 |  |  | 0.004 |  |  |  |  |  | -0.002 |  | 0.145 | -0.019 |  | 0 | 0.124 | 0.017 |  |  | 0.136
22 | TRIQK (UniProt Q629K1) |  |  | -0.023 |  |  |  | -0.059 |  | -0.054 |  | 0.104 |  | 0.046 | -0.077 | -0.003 | 0.097 | 0.007 | -0.011 | -0.004 | 0.114
23 | TUT4 (UniProt Q5TAX3) | 0.077 |  | -0.231 | 0.005 |  |  | 0.078 |  | 0 | -0.219 | 0.059 | 0.158 | -0.011 | 0.08 | -0.015 | -0.129 | -0.029 | 0.07 | 0.086 | 0.104
24 | VKORC1 (UniProt Q9BQB6) | 0.048 | -0.048 |  | -0.019 | 0.175 | 0.151 | -0.056 | -0.033 |  | -0.306 | 0.092 | 0.007 | 0.113 | 0.044 | -0.049 | 0.005 | 0.024 | -0.052 | -0.029 | 0.049
25 | TUBA4A (UniProt C9JJQ8) |  |  |  |  |  |  | -0.203 |  |  |  | -0.121 |  | 0.004 |  | 0.142 | -0.036 | -0.076 |  |  | -0.042
26 | WDR4 isoform 3 (UniProt P57081) |  |  | -0.144 |  |  |  |  |  | -0.126 |  |  |  | 0.045 |  |  |  | -0.157 |  |  | 
27 | ULBP1 (UniProt Q9BZM6) | -0.017 | 0.011 | 0.231 | 0.044 | 0.021 | 0.037 |  | -0.038 | -0.132 | 0.112 |  |  |  | -0.083 | -0.073 | 0.078 |  | -0.058 | 0.006 | 0.009
28 | TMEM8A (UniProt Q9HCN3) | 0.046 |  |  | -0.001 |  |  |  |  |  | -0.445 (active) |  | 0.007 | 0.02 | 0.124 | -0.014 | 0.011 | 0.06 | -0.131 | -0.036 | 0.044
29 | UTP20 (UniProt O75691) | -0.082 |  | 0.053 | -0.321 |  |  |  |  | -0.172 | 0.081 |  |  |  |  | 0.061 | 0.04 |  |  |  | 0
